Tb PYK inh – qHTS of Trypanosoma Brucei Inhibitors | 410,000 compounds, 0.12% hits | TbPYK enzyme, Kinase-Glo Plus ATP luminescence, 45 min | pyruvate kinase (Trypanosoma brucei), Q57TT1 | Potency, µM (doses to about 76.8 µM), for the others: at the top dose activity, negative = inhibition, usual class: inhibitors; also: nearly all actives have a fitted effect of over 50% in size
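Luminescent Kinase-Glo Plus end-point after 45 min room-temperature reaction of T. brucei pyruvate kinase started with 130 uM ADP (final). Buffer TEA 50 mM pH 7.2 with KCl, MgCl2, BSA, Tween-20; titration-based qHTS with fitted concentration-effect curves.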
AMA1 RON2 block – qHTS for Inhibitors of AMA1-RON; Towards Development of Antimalarial Drug Lead: Primary Screen; AlphaScreen AMA1-biotinylated RON2 peptide binding; 360,000 compounds, 0.2% hits; Potency, µM (doses to about 58.2 µM), inactives show top-dose activity change, negative = inhibition, most hits filed as inhibitors; Plasmodium falciparum AMA1 (3D7) - RON2 peptide interaction; AID 720542, 2013;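 also: 0% = vehicle wells and -100% = peptide control; nearly all actives have a fitted effect of over 45% in size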
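AMA1 (3D7) with his tag at 25 nM final met compounds first, then biotinylated RON2 peptide at 25 nM; detection used donor plus acceptor beads, 10 µg/mL apiece, read by AlphaScreen after 30 min at room temperature.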
LmPK inhibitor – qHTS Assay for Inhibitors of Leishmania Mexicana Pyruvate Kinase (LmPK); purified LmPK, Kinase-Glo ATP luminescence, 1 h; Q27686; AID 1721, 2009; 290,000 compounds, 0.37% hits; Potency, µM (titrated, usually from 57.5 µM), inactives show at the highest dose activity change, negative = inhibition, actives largely listed as inhibitors
Target sequence (Q27686 whole entry, looked up): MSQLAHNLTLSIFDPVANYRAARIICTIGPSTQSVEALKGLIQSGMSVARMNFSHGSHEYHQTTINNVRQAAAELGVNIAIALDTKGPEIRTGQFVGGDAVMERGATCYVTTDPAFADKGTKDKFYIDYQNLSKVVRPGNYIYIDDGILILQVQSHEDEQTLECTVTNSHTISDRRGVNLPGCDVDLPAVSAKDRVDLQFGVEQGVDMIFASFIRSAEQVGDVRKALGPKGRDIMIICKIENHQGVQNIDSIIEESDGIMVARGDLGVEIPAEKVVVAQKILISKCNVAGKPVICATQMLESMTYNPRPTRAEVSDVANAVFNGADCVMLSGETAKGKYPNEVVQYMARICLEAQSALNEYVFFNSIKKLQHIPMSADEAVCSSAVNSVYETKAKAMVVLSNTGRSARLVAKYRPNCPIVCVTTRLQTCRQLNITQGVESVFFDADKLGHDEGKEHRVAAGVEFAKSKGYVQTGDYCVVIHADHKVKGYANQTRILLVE
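In 50 mM imidazole pH 7.2 with 7 mM MgCl2, LmPK (0.1 nM) turned over PEP (0.5 mM) and ADP (0.1 mM) for 1 h at room temperature. Luciferase read-out of ATP.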
RE007 growth inh – qHTS Assay for Inhibitors of the HIV-1 protein Vpr; AID 651644, 2012; 360,000 compounds, 0.21% hits; S. pombe RE007 Vpr strain, BacTiter-Glo ATP luminescence, 24 h; Potency, µM (series often up to 92.2 µM), for the others: at the highest dose activity change, negative = less growth, most hits filed as inhibitors; active = well fitted falling curve with a large enough effect; inconclusive = small, poorly fitted or top-dose-only effect; inactive = no such curve, though single readings can be large or run the other way; also: nearly all actives have a fitted effect of over 50% in size
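Fission yeast strain RE007, carrying one chromosomally integrated HIV-1 vpr copy, was seeded at OD 0.01 in PMG+AL medium with 23 nL pinned compound. After 24 h at 30 °C and 99% humidity, viability was read by BacTiter-Glo luminescence.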
Sm TGR block – qHTS Assay for the Inhibitors of Schistosoma Mansoni Peroxiredoxins; Schistosoma mansoni thioredoxin glutathione reductase (TGR), Q962Y6; purified TGR, DTNB reduction, TNB absorbance 405 nm; Potency, µM (series often up to 114 µM), inactives show at the top dose activity change, negative = inhibition, usual class: inhibitors; 360,000 compounds, 3% hits; AID 485364, 2010; also: nearly all actives have a fitted effect of over 60% in size
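First, TGR (20 nM dispensed) and NADPH were mixed with compound. Second, a 15 min room-temperature incubation followed. Third, further NADPH and then DTNB were added to start the reaction. Finally, TNB absorbance was monitored kinetically.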
The depositor's hits bear a star; u = inconclusive; x = no result given; [ ] = dose if it differs, or a comment. Only some compounds are listed: those with a hit (about 3.2% of all), similar ones and a draw of the others. Unless noted, calls follow the shape of the dose curve; as a rule, active = well fitted curve in the direction sought with a large enough effect; inconclusive = small, poorly fitted or top-dose-only effect, or another doubt; inactive = no such curve, though single readings can be large; an effect the other way counts as inactive or inconclusive. Unless noted, % is scaled to controls: 0 for no effect and ±100 for the full control effect; potency is read from the fitted curve at half-maximal effect.

SMILES | Tb PYK inh | AMA1 RON2 block | LmPK inhibitor | RE007 growth inh | Sm TGR block
NS(=O)(=O)c1ccc(-c2ccc(/C=C3\SC(=S)N(C4CCS(=O)(=O)C4)C3=O)o2)cc1 (centres undefined) | -13% | -6% | -3% | -13% | 1%
CCOC(=O)N1CCN(C2CC(=O)N(c3ccc(F)cc3)C2=O)CC1 (centres undefined) | 1% | 1% | 1% | -21% | -22%
OCC1OC(OC2C(CO)OC(OC3C(CO)OC(O)C(O)C3O)C(O)C2O)C(O)C(O)C1O (centres undefined) | 0% | x | x | x | x
CCCCCOC(=O)Cc1c(O)c2ccccc2n(C)c1=O | -17% | -8% | 2% | -6% | 4µM*
Cc1cccc(-c2c3c(=O)n(C)c(=O)n(C)c3cn2CC2CCCO2)c1 (centres undefined) | -13% | 12% | -1% | 2% | 35µM*
CCOc1ccccc1NC(=O)Cn1nc(-c2ccco2)ccc1=O | -17% | 15% | -1% | 19% | 16µM*
O=C(Nc1ccc(F)c(Cl)c1)C1Cc2ccccc2CN1S(=O)(=O)c1ccc(F)cc1 (centres undefined) | -6% | x | x | x | 1%
Cc1ccc(-c2cccc(NC(=O)C3C(C(=O)O)[C@@H]4C=C[C@H]3C4)c2)o1 (some centres undefined) | -11% | -7% | 0% | -19% | 20µM*
COc1cc(NC(=O)c2nc3cc(C)c(C)cc3n(C)c2=O)cc(OC)c1OC | 3% | x | x | x | 5%
O=[N+]([O-])c1c(NCCCO)cc(SCc2ccco2)c2nonc12 | -13% | -12% | -4% | -22% | 3.2µM*
O=C(CSc1nc2c(c(=O)[nH]1)CCC2)Nc1ccccc1F | -5% | x | x | x | -4%
Cn1nc(C(C)(C)C)cc1C(=O)Sc1cccc(Br)c1 | -2% | 9% | -1% | 0% | 13µM*
COc1ccccc1N1CCN(/N=C/c2ccc([N+](=O)[O-])cc2)CC1 | 3% | -11% | 3% | 10% | 13%
CCN(CC)C1CC(=O)N(c2cccc(Cl)c2)C1=O (centres undefined) | -2% | -2% | -1% | 5.6µM* | 4µM*
Cc1cccc(C)c1NC(=O)CC1SC2=NCCN2C1=O (centres undefined) | 0% | 4% | -11% | -4% | 25µM*
O=C(CSc1ccc2ccccc2c1)N1CCN(c2ccc(O)cc2)CC1 | u | -10% | -5% | 11% | 50µM*
CCCOc1cccc(C2c3c(oc4ccc(F)cc4c3=O)C(=O)N2c2nc(C)c(C(C)=O)s2)c1 (centres undefined) | 1% | x | x | x | -2%
C=CCSc1nc2c(c(-c3ccsc3)c1C#N)CN(C)CC2 | -13% | 1% | -3% | -9% | 10µM*
CCC(=O)N1CCc2cc(Br)cc(S(=O)(=O)NCc3ccco3)c21 | 0% | 0% | 6% | 10% | 35µM*
COc1ccccc1-c1nc2c(c(SCc3cc(C)ccc3C)n1)Cc1c(CO)cnc(C)c1O2 | 5% | x | x | x | 0%
O=C(NC(=S)Nc1ccc(S(=O)(=O)Nc2nccs2)cc1)c1ccc(F)cc1 | -7% | 27% | 5% | -8% | 28µM*
Cc1ccc(C)c(SCC(=O)Nc2ccc(C)c(S(=O)(=O)N3CCOCC3)c2)c1 | 1% | -6% | x | 11% | 45µM*
O=C(O)c1cccc(-n2cnc3cccnc32)c1 | 2% | x | x | x | 1%
COC(=O)C1=C(c2cccc(OCc3ccccc3)c2)C[C@@H]2CC[C@H]1N2C(=O)NCc1ccc(N(C)C)cc1 | -7% | 11µM* | x | 7% | -5%
CC(=O)c1ccc(N2CCN(C(=O)c3cc4cc5cc(C)ccc5nc4s3)CC2)cc1 | -4% | x | x | x | -2%
SMILES | Tb PYK inh | AMA1 RON2 block | LmPK inhibitor | RE007 growth inh | Sm TGR block
CCN(CC)S(=O)(=O)c1ccc(S(=O)(=O)N(CC(=O)Nc2ccccc2)Cc2ccco2)cc1 | -6% | -3% | 5% | -16% | 28µM*
COC(=O)CSc1nc(-c2ccccc2)cc(-c2ccco2)c1C#N | 0% | 3% | 4% | -4% | 32µM*
CCOC(=O)c1ccc(N=Cc2nc(-c3ccccc3)oc2OC(C)=O)cc1 | -22% | 6% | -28% | -16% | u
CCCc1cc(C(=O)Nc2cccc(Cl)c2)no1 | -10% | 15% | 22µM* | u | 6%
CC1CN(C2CCN(S(=O)(=O)c3ccccc3)CC2)CC(C)O1 (centres undefined) | -21% | u | 1% | 0% | -1%
COc1ccc(N2CC(NC(=O)c3ccc4c(c3)OCO4)CC2=O)cc1 (centres undefined) | -5% | x | x | x | -1%
Cc1c(C(=O)N/N=C/c2ccc(-c3ccccc3[N+](=O)[O-])o2)sc(N)c1C#N | 10% | 0% | 2% | -9% | -13%
CCCC(O)(CCN1CCOCC1)c1ccc(Cl)cc1 (centres undefined) | -10% | -7% | -6% | 11% | 20µM*
O=C(Oc1ccc2c(=O)c(Cl)coc2c1)c1ccncc1 | -7% | 10% | 3% | 6% | 8.9µM*
COc1ccc(OCC(=O)c2c(O)c3ccccc3oc2=O)cc1 | -25% | -6% | 0% | 7% | 32µM*
O=C(Cn1cc(S(=O)(=O)Cc2ccccc2Cl)c2ccccc21)Nc1ccc(F)cc1F | 2%[15.4 µM] | x | x | x | 11%
Cc1cc(C)c(C(=O)COC(=O)c2ccc([N+](=O)[O-])o2)cc1C | 2% | u | 0%[11.5 µM] | u | u
O=S(=O)(Nc1ccc2nc(-c3ccc(Br)o3)[nH]c2c1)c1ccccc1 | x | x | 2% | x | 28µM*
Cc1oc(C)c2c(=O)ccc3c(c12)OC(N)=C(C#N)C3c1ccccc1Cl (centres undefined) | -14% | -6% | 2% | 0% | u
Cc1oc(-c2ccc(Cl)cc2)nc1CN1CCC(C(=O)NCCCN2CCCC(C)C2)CC1 (centres undefined) | 2% | -5% | 4% | -6% | 2%
Cc1cc(C)c(NC(=O)C2CCN(c3nnc(C)c4c(C)n(-c5ccccc5)nc34)CC2)c(C)c1 | 1%[15.4 µM] | x | x | x | -4%
CCOc1cccc(=O)c2c(C)n(Cc3ccco3)c(C)c12 | x | 13% | 8% | -1%[3.69 µM] | 40µM*
O=C(CSc1nc(-c2ccccc2)no1)N1CCCCC1 | -2% | x | x | x | 5%

From PubChem
